Reference: PubChem BioAssay
“And” between values parts separate entries of the source, which are not always exact repeats. Equal entries are not always repeated.

Assay: growth inhibition of CRL1545 osteosarcoma cells, cell-based, cisplatin and BGB IC20 combos (AID 1671464);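 further: cells exposed to compound for 96 hours before readout; 0% = vehicle DMSO and 100% = high DMSO killing control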
Settings: measured here: with BGB IC20 combination, at 0.5 µM, stronger effect = higher value

Q: For `COc1ccccc1S(=O)(=O)Nc1ccc2c(c1)CN(C)C(=O)N2`, which inhibition is on record?
A: -39.9%

Q: For `Cc1cc(C#N)cc(C)c1Oc1nc(Nc2ccc(C#N)cc2)nc(N)c1Br`, which inhibition is on record?
A: 4.81%

Q: With `Nc1ncn(C2OC(CO)C(O)C2O)c(=O)n1` (stereo not drawn) as the compound, how does the inhibition read?
A: 16.1%

Q: Which inhibition does the source give for `Cc1cc(C)c(Nc2ccnc(Nc3ccc(C#N)cc3)n2)c(C)c1` here?
A: -10.9%

Q: With `COc1ccc(CC(N)C(=O)NC2C(CO)OC(n3cnc4c(N(C)C)ncnc43)C2O)cc1` (stereo not drawn) as the compound, how does the inhibition read?
A: 92.5% and 96.5%

Q: With `O=c1ccn(C2OC(CO)C(O)C2O)c(=O)[nH]1` (stereo not drawn) as the compound, how does the inhibition read?
A: -2.36% and -19.1%

Q: Which inhibition does the source give for `CC=C1NC(=O)C2CSSCCC=CC(CC(=O)NC(C(C)C)C(=O)N2)OC(=O)C(C(C)C)NC1=O` (stereo not drawn) here?
A: 97% and 96.3%

Q: For `CN(C)CC(=O)Nc1ccc2[nH]c(=O)c3ccccc3c2c1`, which inhibition is on record?
A: -45.9% and 5.19% and -19.6%

Q: Which inhibition does the source give for `CC1OC(n2cc(F)c(=O)[nH]c2=O)C(O)C1O` (stereo not drawn) here?
A: -21.9%

Q: Which inhibition does the source give for `Nc1ccn(C2OC(CO)C(O)C2(F)F)c(=O)n1` (stereo not drawn) here?
A: 73.4% and 66.6% and 67.9%

Q: For `Cc1cn(C2CC(N=[N+]=[N-])C(CO)O2)c(=O)[nH]c1=O` (stereo not drawn), which inhibition is on record?
A: -40.5% and 10%

Q: With `CC(C=CC(=O)NO)=CC(C)C(=O)c1ccc(N(C)C)cc1` (stereo not drawn) as the compound, how does the inhibition read?
A: 86.4%

Q: For `NC(=S)NN=Cc1ncccc1N`, which inhibition is on record?
A: -9.01%

Q: For `CC(C)(C#N)c1ccc(N2C(=O)OCc3cnc4ccc(-c5cnc6ccccc6c5)cc4c32)cc1`, which inhibition is on record?
A: -15%

Q: With `CC1CN(c2c(F)c(N)c3c(=O)c(C(=O)O)cn(C4CC4)c3c2F)CC(C)N1` (stereo not drawn) as the compound, how does the inhibition read?
A: 14.7%

Q: With `CCCCN(Cc1ccc(C(=O)NO)cc1)C(=O)Nc1ccccc1` as the compound, how does the inhibition read?
A: -21.4% and 15.9%

Q: For `O=c1[nH]cnc2c1ncn2C1OC(CO)C(O)C1O` (stereo not drawn), which inhibition is on record?
A: -50.4% and -16.7%

Q: With `Cc1cc(C=CC#N)cc(C)c1Nc1ccnc(Nc2ccc(C#N)cc2)n1` as the compound, how does the inhibition read?
A: -13.1%

Q: Which inhibition does the source give for `CC(Oc1cc(-c2cnn(C3CCNCC3)c2)cnc1N)c1c(Cl)ccc(F)c1Cl` (stereo not drawn) here?
A: -14.1%

Q: For `O=C(O)c1cc2cccc([N+](=O)[O-])c2[nH]1`, which inhibition is on record?
A: -10%

Q: Which inhibition does the source give for `O=c1[nH]c(=O)n(C2CC(O)C(CO)O2)cc1I` (stereo not drawn) here?
A: -15.6%

Same assay, conditions: measured here: with cisplatin IC20 combination, at 0.5 µM, stronger effect = higher value

Q: Which inhibition does the source give for `COc1ccccc1S(=O)(=O)Nc1ccc2c(c1)CN(C)C(=O)N2` here?
A: -21.9%

Q: With `Cc1cc(C#N)cc(C)c1Oc1nc(Nc2ccc(C#N)cc2)nc(N)c1Br` as the compound, how does the inhibition read?
A: -4%

Q: For `Nc1ncn(C2OC(CO)C(O)C2O)c(=O)n1` (stereo not drawn), which inhibition is on record?
A: -8.76%

Q: For `Cc1cc(C)c(Nc2ccnc(Nc3ccc(C#N)cc3)n2)c(C)c1`, which inhibition is on record?
A: 20.9%

Q: For `COc1ccc(CC(N)C(=O)NC2C(CO)OC(n3cnc4c(N(C)C)ncnc43)C2O)cc1` (stereo not drawn), which inhibition is on record?
A: 82.6% and 95.3%

Q: For `O=c1ccn(C2OC(CO)C(O)C2O)c(=O)[nH]1` (stereo not drawn), which inhibition is on record?
A: 17.5% and 3.15%

Q: For `CC=C1NC(=O)C2CSSCCC=CC(CC(=O)NC(C(C)C)C(=O)N2)OC(=O)C(C(C)C)NC1=O` (stereo not drawn), which inhibition is on record?
A: 95.4% and 96.2%

Q: With `CN(C)CC(=O)Nc1ccc2[nH]c(=O)c3ccccc3c2c1` as the compound, how does the inhibition read?
A: -8.03% and 2.6% and 1.49%

Q: With `CC1OC(n2cc(F)c(=O)[nH]c2=O)C(O)C1O` (stereo not drawn) as the compound, how does the inhibition read?
A: -60.2%

Q: Which inhibition does the source give for `Nc1ccn(C2OC(CO)C(O)C2(F)F)c(=O)n1` (stereo not drawn) here?
A: 61.3% and 72.3% and 57.7%

Q: Which inhibition does the source give for `Cc1cn(C2CC(N=[N+]=[N-])C(CO)O2)c(=O)[nH]c1=O` (stereo not drawn) here?
A: -75.6% and 14.6%

Q: With `CC(C=CC(=O)NO)=CC(C)C(=O)c1ccc(N(C)C)cc1` (stereo not drawn) as the compound, how does the inhibition read?
A: 88.7%

Q: With `NC(=S)NN=Cc1ncccc1N` as the compound, how does the inhibition read?
A: 19.9%

Q: With `CC(C)(C#N)c1ccc(N2C(=O)OCc3cnc4ccc(-c5cnc6ccccc6c5)cc4c32)cc1` as the compound, how does the inhibition read?
A: 5.66%

Q: For `CC1CN(c2c(F)c(N)c3c(=O)c(C(=O)O)cn(C4CC4)c3c2F)CC(C)N1` (stereo not drawn), which inhibition is on record?
A: -10.9%

Q: For `CCCCN(Cc1ccc(C(=O)NO)cc1)C(=O)Nc1ccccc1`, which inhibition is on record?
A: 1.44% and 0.349%

Q: With `O=c1[nH]cnc2c1ncn2C1OC(CO)C(O)C1O` (stereo not drawn) as the compound, how does the inhibition read?
A: 15.1% and -1.52%

Q: For `Cc1cc(C=CC#N)cc(C)c1Nc1ccnc(Nc2ccc(C#N)cc2)n1`, which inhibition is on record?
A: -15.2%

Q: Which inhibition does the source give for `CC(Oc1cc(-c2cnn(C3CCNCC3)c2)cnc1N)c1c(Cl)ccc(F)c1Cl` (stereo not drawn) here?
A: -9.79%

Q: For `O=C(O)c1cc2cccc([N+](=O)[O-])c2[nH]1`, which inhibition is on record?
A: -28.5%

Q: With `O=c1[nH]c(=O)n(C2CC(O)C(CO)O2)cc1I` (stereo not drawn) as the compound, how does the inhibition read?
A: -76.5%

Same assay, conditions: single agent, at 0.05 µM, stronger effect = higher value

Q: With `COc1ccccc1S(=O)(=O)Nc1ccc2c(c1)CN(C)C(=O)N2` as the compound, how does the inhibition read?
A: -32%

Q: Which inhibition does the source give for `Cc1cc(C#N)cc(C)c1Oc1nc(Nc2ccc(C#N)cc2)nc(N)c1Br` here?
A: -33.2%

Q: Which inhibition does the source give for `Nc1ncn(C2OC(CO)C(O)C2O)c(=O)n1` (stereo not drawn) here?
A: -10.6%

Q: Which inhibition does the source give for `Cc1cc(C)c(Nc2ccnc(Nc3ccc(C#N)cc3)n2)c(C)c1` here?
A: -17.9%

Q: Which inhibition does the source give for `COc1ccc(CC(N)C(=O)NC2C(CO)OC(n3cnc4c(N(C)C)ncnc43)C2O)cc1` (stereo not drawn) here?
A: -45.7% and -4%

Q: For `O=c1ccn(C2OC(CO)C(O)C2O)c(=O)[nH]1` (stereo not drawn), which inhibition is on record?
A: 32.6% and -48.2%

Q: For `CC=C1NC(=O)C2CSSCCC=CC(CC(=O)NC(C(C)C)C(=O)N2)OC(=O)C(C(C)C)NC1=O` (stereo not drawn), which inhibition is on record?
A: 89.7% and 93.3%

Q: For `CN(C)CC(=O)Nc1ccc2[nH]c(=O)c3ccccc3c2c1`, which inhibition is on record?
A: 18.8% and -30.7% and 29.1%

Q: Which inhibition does the source give for `CC1OC(n2cc(F)c(=O)[nH]c2=O)C(O)C1O` (stereo not drawn) here?
A: -41.1%

Q: Which inhibition does the source give for `Nc1ccn(C2OC(CO)C(O)C2(F)F)c(=O)n1` (stereo not drawn) here?
A: 71.8% and 61.1% and 53.4%

Q: For `Cc1cn(C2CC(N=[N+]=[N-])C(CO)O2)c(=O)[nH]c1=O` (stereo not drawn), which inhibition is on record?
A: -59.4% and 9.83%

Q: For `CC(C=CC(=O)NO)=CC(C)C(=O)c1ccc(N(C)C)cc1` (stereo not drawn), which inhibition is on record?
A: 54.1%

Q: For `NC(=S)NN=Cc1ncccc1N`, which inhibition is on record?
A: 29.3%

Q: With `CC(C)(C#N)c1ccc(N2C(=O)OCc3cnc4ccc(-c5cnc6ccccc6c5)cc4c32)cc1` as the compound, how does the inhibition read?
A: -4.01%

Q: For `CC1CN(c2c(F)c(N)c3c(=O)c(C(=O)O)cn(C4CC4)c3c2F)CC(C)N1` (stereo not drawn), which inhibition is on record?
A: 39.2%

Q: For `CCCCN(Cc1ccc(C(=O)NO)cc1)C(=O)Nc1ccccc1`, which inhibition is on record?
A: -0.576% and -13%

Q: Which inhibition does the source give for `O=c1[nH]cnc2c1ncn2C1OC(CO)C(O)C1O` (stereo not drawn) here?
A: -48.7% and 14.4%

Q: Which inhibition does the source give for `Cc1cc(C=CC#N)cc(C)c1Nc1ccnc(Nc2ccc(C#N)cc2)n1` here?
A: 1.38%

Q: With `CC(Oc1cc(-c2cnn(C3CCNCC3)c2)cnc1N)c1c(Cl)ccc(F)c1Cl` (stereo not drawn) as the compound, how does the inhibition read?
A: 7.84%

Q: For `O=C(O)c1cc2cccc([N+](=O)[O-])c2[nH]1`, which inhibition is on record?
A: 22.7%

Q: For `O=c1[nH]c(=O)n(C2CC(O)C(CO)O2)cc1I` (stereo not drawn), which inhibition is on record?
A: 10.9%
